A short description of assay [1]: Primary qHTS for small molecule stabilizers of the endoplasmic reticulum resident proteome: Secreted ER Calcium Modulated Protein (SERCaMP) assay (AID 1508630). The procedure, abridged:
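The SH-SY5Y reporter protocol was run at 3 concentrations up to 38.3 uM (primary) or 11 concentrations (follow-up): 16 h compound, 100 nM thapsigargin for 4 h, then extracellular luciferase luminescence.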

The nature of assay [2]: A High-Content qHTS Against Drug Library for the Identification of Small Molecules that Inhibit DYT1 Early Onset Primary Dystonia-Associated Cell Pathology (AID 1645839; calls by dose curve; further: series mostly up to about 46 µM). The essentials:
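Cells were seeded and left for 24 h, then dosed with compound alongside tetracycline induction of mutant EGFP-TorsinA. They were incubated for 48 h, fixed in 4% paraformaldehyde, permeabilized and imaged for mislocalization (%pathology) and cell count.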

The target of assay [3] is Cytochrome P450 2D6 (Homo sapiens) (UniProt P10635). Nature of the assay: Cytochrome P450 family 2 subfamily D member 6 (CYP2D6) small molecule antagonists: luciferase biochemical (cell-free) qHTS assay (AID 1645840; active means well fitted curve in the direction sought with a large enough effect in the repeat runs; an effect the other way counts as inactive or inconclusive; further: nearly all actives have a fitted effect of over 55% in size; further: potency means the concentration at half of the fitted maximal effect). The procedure, abridged: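 P450-Glo CYP2D6 system: proluciferin substrate converted by enzyme to luciferin, read by luminescence proportional to activity. Enzyme-substrate mix with compound 10 min at room temperature, then NADPH regeneration 1 h before detection reagent.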
Sequence of Cytochrome P450 2D6 (Homo sapiens) (P10635 whole entry, looked up): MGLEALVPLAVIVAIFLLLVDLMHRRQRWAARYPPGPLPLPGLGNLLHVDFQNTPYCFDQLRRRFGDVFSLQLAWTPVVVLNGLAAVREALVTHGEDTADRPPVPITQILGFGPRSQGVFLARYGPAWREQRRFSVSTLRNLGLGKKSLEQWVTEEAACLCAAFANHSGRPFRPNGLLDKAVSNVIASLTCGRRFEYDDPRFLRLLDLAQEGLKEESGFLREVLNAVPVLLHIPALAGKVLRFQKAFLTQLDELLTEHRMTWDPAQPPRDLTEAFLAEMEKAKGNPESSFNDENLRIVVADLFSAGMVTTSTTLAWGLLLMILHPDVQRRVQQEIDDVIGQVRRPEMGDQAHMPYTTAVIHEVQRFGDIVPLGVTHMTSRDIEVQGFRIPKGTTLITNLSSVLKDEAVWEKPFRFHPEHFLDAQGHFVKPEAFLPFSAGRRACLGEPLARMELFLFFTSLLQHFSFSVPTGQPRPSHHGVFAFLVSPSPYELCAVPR

Assay [4] concerns the target Cytochrome P450 2C9 (Homo sapiens) (UniProt P11712). The experiment in a line: Cytochrome P450 family 2 subfamily C member 9 (CYP2C9) small molecule antagonists: luciferase biochemical (cell-free) qHTS assay (AID 1645842; active means well fitted curve in the direction sought with a large enough effect in the repeat runs; an effect the other way counts as inactive or inconclusive; further: nearly all actives have a fitted effect of over 55% in size; further: potency means the concentration at half of the fitted maximal effect). The essentials:
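P450-Glo CYP2C9 system: proluciferin substrate with enzyme in mix containing 0.4% BSA, 10 min at room temperature, then NADPH regeneration solution added and incubated 1 h at 37C. Detection reagent stopped reaction; luminescence read after 20 min as RLU.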

A short description of assay [5]: Primary qHTS for inhibitors of nuclear receptor binding SET domain protein 2 (NSD2) in an isogenic RCH-ACV NSD2 p.E1099K mutant (9B) (AID 1645876). Further: nearly all actives have a fitted effect of over 70% in size.

Records with an inconclusive call do not appear. Values without a mark were called inactive. The source made the active and inactive calls. Unless noted, the call rests on the fitted dose curve; in most records, active means well fitted curve in the direction sought with a large enough effect; inconclusive means small, poorly fitted or top-dose-only effect, or another doubt; inactive means no such curve, though single readings can be large; an effect the other way counts as inactive or inconclusive.

Sequence of Cytochrome P450 2C9 (Homo sapiens) (P11712 whole entry, looked up): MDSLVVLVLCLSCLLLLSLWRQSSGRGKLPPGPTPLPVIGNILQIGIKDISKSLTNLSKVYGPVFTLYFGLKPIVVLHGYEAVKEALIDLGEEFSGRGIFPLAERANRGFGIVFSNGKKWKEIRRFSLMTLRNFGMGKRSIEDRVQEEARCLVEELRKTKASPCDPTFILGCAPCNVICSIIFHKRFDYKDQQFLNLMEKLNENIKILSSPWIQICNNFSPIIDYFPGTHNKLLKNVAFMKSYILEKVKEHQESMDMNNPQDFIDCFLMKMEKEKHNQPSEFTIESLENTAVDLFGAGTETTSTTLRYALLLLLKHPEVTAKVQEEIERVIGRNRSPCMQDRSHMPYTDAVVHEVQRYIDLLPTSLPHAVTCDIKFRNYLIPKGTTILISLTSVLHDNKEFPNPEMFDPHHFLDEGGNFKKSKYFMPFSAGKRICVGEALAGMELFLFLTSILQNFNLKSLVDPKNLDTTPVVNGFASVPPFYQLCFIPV

For the molecule `CCCCCC(N)=O`, the outcome in assay [1] was inactive. For the same molecule, the Potency result in assay [2], in assay [3], in assay [4] and in assay [5] was “inactive” each time.

Turning to `O=C1c2ccccc2C(=O)C1c1ccc(Br)cc1`, the outcome in assay [1] was inactive. The Potency result in assay [2], in assay [3] and in assay [5] was “inactive” in each case. In addition, the Potency in assay [4] was 2.19 µM (active).

For the molecule `COC(=O)c1ccccc1C(=O)c1ccc(OCCN2CCCCC2)cc1`, the outcome in assay [1] was inactive. Moreover, the Potency result in assay [2], in assay [4] and in assay [5] was “inactive” throughout. In addition, the Potency in assay [3] was 11 µM (active).

With `O=C(c1ccccc1)C(O)c1ccccc1` (stereo not given), the result in assay [1] was inactive. In addition, the Potency result in assay [2], in assay [3], in assay [4] and in assay [5] was “inactive” each time.

Take `C[C@H]1COc2c(C3(N)CC3)c(F)cc3c(=O)c(C(=O)O)cn1c23`: in assay [1], the outcome was inactive. The Potency result in assay [2], in assay [3], in assay [4] and in assay [5] was “inactive” each time.

Regarding `CCOC(=O)[C@H](CCc1ccccc1)N[C@@H](C)C(=O)N1CCC[C@H]1C(=O)O`, the result in assay [1] was inactive. In addition, the Potency entry in assay [2], in assay [3], in assay [4] and in assay [5] was “inactive” in each case.

For the molecule `CCOC(=O)[C@H](CCc1ccccc1)N[C@@H](C)C(=O)N1Cc2cc(OC)c(OC)cc2C[C@H]1C(=O)O`, the outcome in assay [1] was inactive. For the same molecule, the Potency entry in assay [2], in assay [3] and in assay [5] was “inactive” in each case. In addition, the Potency in assay [4] is 12.3 µM (active).

Take `O=C(Cn1ccnc1[N+](=O)[O-])NCc1ccccc1`: the outcome in assay [1] was inactive. The Potency result in assay [2], in assay [3], in assay [4] and in assay [5] was “inactive” throughout.

With `CC(C(=O)O)c1ccc2c(c1)Cc1cccnc1O2` (stereo not given), in assay [1], the outcome was inactive. The Potency result in assay [2], in assay [3], in assay [4] and in assay [5] was “inactive” throughout.

Regarding `CNCc1ccccc1`, the result in assay [1] was inactive. Further, the Potency result in assay [2], in assay [4] and in assay [5] was “inactive” throughout. For the same molecule, in assay [3], the Potency was 11 µM (active).

On to `Cc1ccc(S(=O)(=O)NC(=O)NC2CCCCCCC2)cc1`, for which the result in assay [1] was inactive. The Potency result in assay [2], in assay [3] and in assay [5] was “inactive” each time. Also, the Potency in assay [4] is 17.4 µM (active).

As to `Cc1cc(C)nc(NS(=O)(=O)c2ccc(N)cc2)n1`, the result in assay [1] was inactive. The Potency result in assay [2], in assay [3], in assay [4] and in assay [5] was “inactive” throughout.

Turning to `CC1(C)[C@@H](OC(=O)CCC(=O)O)CC[C@]2(C)[C@H]3C(=O)C=C4[C@@H]5C[C@@](C)(C(=O)O)CC[C@]5(C)CC[C@@]4(C)[C@]3(C)CC[C@@H]12`, the result in assay [1] was inactive. Further, the Potency result in assay [2], in assay [3], in assay [4] and in assay [5] was “inactive” throughout.

Regarding `Cc1cccc(C(=O)O)c1O`, the outcome in assay [1] was inactive. Besides, the Potency entry in assay [2], in assay [3], in assay [4] and in assay [5] was “inactive” in each case.

For the molecule `Cn1c(=O)c2c(ncn2CCO)n(C)c1=O`, in assay [1], the result was inactive. Moreover, the Potency result in assay [2], in assay [3], in assay [4] and in assay [5] was “inactive” throughout.

On to `Cc1c(C)c2c(c(C)c1OC(=O)c1cccnc1)CC[C@@](C)(CCC[C@H](C)CCC[C@H](C)CCCC(C)C)O2`, for which, in assay [1], the result was inactive. In addition, the Potency entry in assay [2], in assay [3], in assay [4] and in assay [5] was “inactive” throughout.

For `CC1CCN(CCCC(=O)c2ccc(F)cc2)CC1`, the outcome in assay [1] was inactive. The Potency entry in assay [2], in assay [4] and in assay [5] was “inactive” each time. For the same molecule, the Potency in assay [3] was 0.195 µM (active).

Take `O=C1c2cccc(O)c2C(=O)c2c(O)cccc21`: the result in assay [1] was inactive. The Potency entry in assay [2], in assay [3], in assay [4] and in assay [5] was “inactive” each time.

With `Cc1[nH]c(C)c(Cl)c(=O)c1Cl`, the outcome in assay [1] was inactive. Moreover, the Potency entry in assay [2], in assay [3], in assay [4] and in assay [5] was “inactive” in each case.

As to `CC(C)(C)NCC(O)COc1cccc2c1CCC(=O)N2` (stereo not given), the result in assay [1] was inactive. Also, the Potency result in assay [2], in assay [3], in assay [4] and in assay [5] was “inactive” in each case.

For `CC(=O)Nc1cccc(O)c1`, the outcome in assay [1] was inactive. Moreover, the Potency entry in assay [2], in assay [3], in assay [4] and in assay [5] was “inactive” in each case.

As for `COc1cc(O)cc(O)c1`, the result in assay [1] was inactive. For the same molecule, the Potency result in assay [2], in assay [3], in assay [4] and in assay [5] was “inactive” each time.

As to `O=C(Cn1ccnc1[N+](=O)[O-])NCCO`, in assay [1], the outcome was inactive. The Potency entry in assay [2], in assay [3], in assay [4] and in assay [5] was “inactive” in each case.

On to `CN1CCCN=C1COC(=O)C(O)(c1ccccc1)C1CCCCC1` (stereo not given), for which the result in assay [1] was inactive. The Potency result in assay [2], in assay [4] and in assay [5] was “inactive” in each case. For the same molecule, the Potency in assay [3] is 1.23 µM (active).

Regarding `CN1C(=O)CC(c2ccccc2)C1=O` (stereo not given), in assay [1], the outcome was inactive. The Potency entry in assay [2], in assay [3], in assay [4] and in assay [5] was “inactive” in each case.

Consider `O=C(NCCCN1CCOCC1)c1ccc(Cl)cc1`, for which, in assay [1], the result was inactive. The Potency result in assay [2], in assay [4] and in assay [5] was “inactive” in each case. In addition, the Potency in assay [3] was 2.72 µM (active).

`Cc1cc(O)cc(C)c1Cl`: the outcome in assay [1] was inactive. Besides, the Potency entry in assay [2], in assay [3], in assay [4] and in assay [5] was “inactive” throughout.

For `CC[C@]12CCCN3CCc4c(n(c5ccccc45)[C@@](O)(C(=O)OC)C1)[C@@H]32`, the outcome in assay [1] was inactive. The Potency entry in assay [2], in assay [4] and in assay [5] was “inactive” throughout. Moreover, the Potency in assay [3] is 11 µM (active).

`Nc1ccncc1N`: in assay [1], the outcome was inactive. Also, the Potency result in assay [2], in assay [3], in assay [4] and in assay [5] was “inactive” throughout.

Take `O=c1[nH]c(=O)c2ccccc2o1`: in assay [1], the outcome was inactive. Moreover, the Potency result in assay [2], in assay [3], in assay [4] and in assay [5] was “inactive” each time.

Take `CCN(CC)CCc1nc(-c2ccccc2)no1`: the result in assay [1] was inactive. The Potency entry in assay [2], in assay [3], in assay [4] and in assay [5] was “inactive” each time.

As to `C=CCSCC1Nc2cc(Cl)c(S(N)(=O)=O)cc2S(=O)(=O)N1` (stereo not given), the result in assay [1] was inactive. Further, the Potency entry in assay [2], in assay [3] and in assay [5] was “inactive” in each case. In addition, in assay [4], the Potency is 8.49 µM (active).

As for `Cc1cccc(C)c1NC(=O)CC12CCCN1CCC2`, the outcome in assay [1] was inactive. The Potency entry in assay [2], in assay [3], in assay [4] and in assay [5] was “inactive” throughout.

Turning to `OCCN1C[C@H](O)[C@@H](O)[C@H](O)[C@H]1CO`, in assay [1], the outcome was inactive. Besides, the Potency entry in assay [2], in assay [3], in assay [4] and in assay [5] was “inactive” in each case.

The values are drawn from PubChem BioAssay (NCATS).
